Experimental data taken from publication PMC7862700, “An all-to-all approach to the identification of sequence-specific readers for epigenetic DNA modifications on cytosine”.

What was measured:
Assay in all cases: DAPPL (digital affinity profiling via proximity ligation, sequencing); 10 mM Tris-HCl pH 7.5, 50 mM NaCl, 1 mM DTT, 4% glycerol, room temperature, 30 min; GST-TFs on glutathione beads, 16-mer random dsDNA library, 0.1% formaldehyde crosslink after washing; high values mean tight binding
Conditions in all cases: protein: recombinant; tags: N-terminal GST; dsDNA, one strand shown
FEV = biological target: T1, FEV (Homo sapiens, UniProt Q99581 1-238)
T1 sequence: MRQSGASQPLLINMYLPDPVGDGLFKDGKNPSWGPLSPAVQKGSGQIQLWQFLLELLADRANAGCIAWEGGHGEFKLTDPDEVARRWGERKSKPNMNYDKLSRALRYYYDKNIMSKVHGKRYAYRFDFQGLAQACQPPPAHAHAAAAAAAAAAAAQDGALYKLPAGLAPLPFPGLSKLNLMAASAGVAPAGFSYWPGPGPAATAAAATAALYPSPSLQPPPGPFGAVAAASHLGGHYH
How it was run: (§1)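 GST fusions of human transcription factors were expressed in yeast and captured with glutathione beads. Once given DNA barcodes and pooled alongside a tag-only sample, they were incubated for 30 min at room temperature with 200 nmole of a random double-stranded 16-mer DNA library in Tris/NaCl/DTT/glycerol buffer, then washed, crosslinked (0.1% formaldehyde), proximity-ligated, PCR-amplified and sequenced on an Illumina NextSeq500. The binding signal of each hexamer is its read frequency for a factor divided by its frequency for the tag-only sample.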

ETV5 = ETV5 (Homo sapiens, UniProt P41161 1-510)
How it was run: as §1

SPIC = biological target: T2, SPIC (Homo sapiens, UniProt Q8N5J4 1-248)
T2 sequence: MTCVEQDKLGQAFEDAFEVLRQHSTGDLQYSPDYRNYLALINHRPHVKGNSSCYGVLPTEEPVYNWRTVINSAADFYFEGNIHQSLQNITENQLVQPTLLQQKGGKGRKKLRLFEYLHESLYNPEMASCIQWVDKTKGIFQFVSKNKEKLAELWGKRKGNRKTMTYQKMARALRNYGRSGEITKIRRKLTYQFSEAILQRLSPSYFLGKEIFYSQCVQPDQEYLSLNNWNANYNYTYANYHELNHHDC
How it was run: as §1

ELF4 = ELF4 (Homo sapiens, UniProt Q99607 1-663)
How it was run: as §1

ELK4 = biological target: T3, ELK4 (Homo sapiens, UniProt P28324-2 1-405)
T3 sequence: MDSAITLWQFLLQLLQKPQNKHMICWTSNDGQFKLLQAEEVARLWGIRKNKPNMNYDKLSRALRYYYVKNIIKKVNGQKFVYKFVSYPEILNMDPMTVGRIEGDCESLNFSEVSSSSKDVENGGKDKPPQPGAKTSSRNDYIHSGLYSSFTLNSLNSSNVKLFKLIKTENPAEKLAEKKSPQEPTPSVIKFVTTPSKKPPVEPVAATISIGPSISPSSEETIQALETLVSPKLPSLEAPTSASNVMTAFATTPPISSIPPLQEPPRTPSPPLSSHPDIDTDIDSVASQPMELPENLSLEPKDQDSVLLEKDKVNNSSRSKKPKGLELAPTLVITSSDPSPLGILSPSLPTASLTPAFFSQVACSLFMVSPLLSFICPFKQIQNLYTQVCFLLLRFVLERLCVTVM
How it was run: as §1

ETV2 = biological target: T4, ETV2 (Homo sapiens, UniProt O00321 1-342)
T4 sequence: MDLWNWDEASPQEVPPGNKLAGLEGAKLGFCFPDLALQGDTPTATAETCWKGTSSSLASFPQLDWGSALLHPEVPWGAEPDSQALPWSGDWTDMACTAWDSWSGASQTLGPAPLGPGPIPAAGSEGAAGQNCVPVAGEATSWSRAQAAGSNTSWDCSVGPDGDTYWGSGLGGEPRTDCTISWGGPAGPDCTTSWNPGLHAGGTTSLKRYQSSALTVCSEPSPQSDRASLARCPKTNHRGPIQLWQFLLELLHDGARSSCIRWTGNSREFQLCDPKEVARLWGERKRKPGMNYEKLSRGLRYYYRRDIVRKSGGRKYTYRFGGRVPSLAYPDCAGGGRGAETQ
How it was run: as §1

ELF3 = biological target: T5, ELF3 (Homo sapiens, UniProt P78545 1-371)
T5 sequence: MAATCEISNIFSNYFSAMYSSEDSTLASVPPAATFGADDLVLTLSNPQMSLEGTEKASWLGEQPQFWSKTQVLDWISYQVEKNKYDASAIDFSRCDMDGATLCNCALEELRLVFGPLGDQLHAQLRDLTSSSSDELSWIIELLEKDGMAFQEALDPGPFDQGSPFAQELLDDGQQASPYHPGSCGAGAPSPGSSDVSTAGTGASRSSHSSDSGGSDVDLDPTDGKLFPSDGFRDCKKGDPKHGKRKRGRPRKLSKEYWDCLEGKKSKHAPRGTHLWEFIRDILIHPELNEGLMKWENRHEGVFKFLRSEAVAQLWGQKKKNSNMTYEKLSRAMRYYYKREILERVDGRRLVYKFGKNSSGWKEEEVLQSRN
How it was run: as §1

ETV1 = ETV1 (Homo sapiens, UniProt P50549 1-477)
How it was run: as §1

ERF = biological target: T6, ERF (Homo sapiens, UniProt P50548 1-548)
T6 sequence: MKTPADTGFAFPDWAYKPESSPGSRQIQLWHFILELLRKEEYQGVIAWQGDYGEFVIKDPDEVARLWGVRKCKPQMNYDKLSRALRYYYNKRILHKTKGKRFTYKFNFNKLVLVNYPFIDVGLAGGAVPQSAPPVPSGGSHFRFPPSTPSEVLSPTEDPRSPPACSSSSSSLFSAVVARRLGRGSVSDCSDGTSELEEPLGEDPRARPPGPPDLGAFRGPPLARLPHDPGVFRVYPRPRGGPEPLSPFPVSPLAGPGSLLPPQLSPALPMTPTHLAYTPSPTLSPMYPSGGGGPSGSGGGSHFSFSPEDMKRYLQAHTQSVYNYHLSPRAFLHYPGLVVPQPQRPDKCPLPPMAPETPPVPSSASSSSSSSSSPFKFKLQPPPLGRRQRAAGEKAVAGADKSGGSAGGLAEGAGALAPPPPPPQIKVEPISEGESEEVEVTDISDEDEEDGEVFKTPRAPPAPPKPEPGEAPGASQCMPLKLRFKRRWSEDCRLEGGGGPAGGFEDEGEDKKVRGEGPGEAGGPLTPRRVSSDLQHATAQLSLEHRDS
How it was run: as §1

ETV3L = biological target: T7, ETV3L (Homo sapiens, UniProt Q6ZN32 1-361)
T7 sequence: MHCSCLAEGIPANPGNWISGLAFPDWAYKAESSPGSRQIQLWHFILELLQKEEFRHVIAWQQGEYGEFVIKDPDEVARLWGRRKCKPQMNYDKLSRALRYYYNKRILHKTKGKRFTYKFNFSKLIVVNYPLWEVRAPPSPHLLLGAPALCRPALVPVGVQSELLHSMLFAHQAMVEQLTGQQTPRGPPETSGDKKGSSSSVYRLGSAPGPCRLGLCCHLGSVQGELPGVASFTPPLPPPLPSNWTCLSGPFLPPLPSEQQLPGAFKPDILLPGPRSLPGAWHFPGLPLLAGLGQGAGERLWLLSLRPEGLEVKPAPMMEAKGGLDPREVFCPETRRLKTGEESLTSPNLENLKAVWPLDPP
How it was run: as §1

ETS2 = biological target: T8, ETS2 (Homo sapiens, UniProt P15036 1-469)
T8 sequence: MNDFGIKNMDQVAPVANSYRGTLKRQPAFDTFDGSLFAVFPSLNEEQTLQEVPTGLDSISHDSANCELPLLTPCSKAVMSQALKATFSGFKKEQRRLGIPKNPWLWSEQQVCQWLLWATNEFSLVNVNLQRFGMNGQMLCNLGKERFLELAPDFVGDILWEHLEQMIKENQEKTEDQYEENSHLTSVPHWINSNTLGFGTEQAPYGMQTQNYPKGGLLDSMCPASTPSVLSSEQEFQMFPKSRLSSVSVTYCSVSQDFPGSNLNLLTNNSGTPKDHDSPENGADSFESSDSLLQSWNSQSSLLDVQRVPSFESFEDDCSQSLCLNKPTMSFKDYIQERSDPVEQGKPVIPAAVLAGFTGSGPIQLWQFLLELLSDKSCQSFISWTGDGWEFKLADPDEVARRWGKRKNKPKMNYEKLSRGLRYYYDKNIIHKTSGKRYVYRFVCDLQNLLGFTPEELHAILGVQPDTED
How it was run: as §1

SPDEF = biological target: T9, SPDEF (Homo sapiens, UniProt O95238 1-335)
T9 sequence: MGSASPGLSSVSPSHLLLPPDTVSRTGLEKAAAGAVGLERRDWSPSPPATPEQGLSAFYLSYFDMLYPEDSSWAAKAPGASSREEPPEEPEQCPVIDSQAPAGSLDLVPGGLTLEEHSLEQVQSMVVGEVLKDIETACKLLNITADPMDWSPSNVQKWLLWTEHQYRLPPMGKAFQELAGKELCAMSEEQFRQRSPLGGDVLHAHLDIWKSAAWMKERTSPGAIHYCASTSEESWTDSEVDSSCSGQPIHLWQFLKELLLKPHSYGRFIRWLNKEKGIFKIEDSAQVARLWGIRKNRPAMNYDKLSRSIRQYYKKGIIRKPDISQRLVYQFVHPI
How it was run: as §1

ETV7 = biological target: T10, ETV7 (Homo sapiens, UniProt Q9Y603 1-341)
T10 sequence: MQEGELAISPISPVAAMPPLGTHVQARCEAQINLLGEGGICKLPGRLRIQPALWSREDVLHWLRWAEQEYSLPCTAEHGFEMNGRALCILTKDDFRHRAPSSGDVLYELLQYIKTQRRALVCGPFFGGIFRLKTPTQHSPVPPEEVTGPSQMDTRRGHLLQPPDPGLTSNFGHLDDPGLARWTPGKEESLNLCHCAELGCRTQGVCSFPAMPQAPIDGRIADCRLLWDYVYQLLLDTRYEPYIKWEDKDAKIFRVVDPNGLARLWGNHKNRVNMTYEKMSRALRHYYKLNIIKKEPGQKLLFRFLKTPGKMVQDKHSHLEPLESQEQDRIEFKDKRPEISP
How it was run: as §1

ELF5 = biological target: T11, ELF5 (Homo sapiens, UniProt Q9UKW6-2 1-255)
T11 sequence: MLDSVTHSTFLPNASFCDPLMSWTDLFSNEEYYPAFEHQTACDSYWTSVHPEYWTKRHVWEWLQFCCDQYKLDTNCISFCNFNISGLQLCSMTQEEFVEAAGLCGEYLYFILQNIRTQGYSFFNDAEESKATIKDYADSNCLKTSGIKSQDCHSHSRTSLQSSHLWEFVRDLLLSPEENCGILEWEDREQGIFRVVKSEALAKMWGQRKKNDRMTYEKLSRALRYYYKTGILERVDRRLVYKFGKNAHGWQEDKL
How it was run: as §1

ETV3 = biological target: T12, ETV3 (Homo sapiens, UniProt P41162-2 1-143)
T12 sequence: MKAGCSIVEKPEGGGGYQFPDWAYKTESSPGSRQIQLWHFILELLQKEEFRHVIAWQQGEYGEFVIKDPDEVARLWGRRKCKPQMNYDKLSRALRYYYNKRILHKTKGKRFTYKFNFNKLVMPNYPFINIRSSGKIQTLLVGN
How it was run: as §1

ETV6 = ETV6 (Homo sapiens, UniProt P41212 1-452)
How it was run: as §1

Sequence of ELF4 (Q99607 whole entry): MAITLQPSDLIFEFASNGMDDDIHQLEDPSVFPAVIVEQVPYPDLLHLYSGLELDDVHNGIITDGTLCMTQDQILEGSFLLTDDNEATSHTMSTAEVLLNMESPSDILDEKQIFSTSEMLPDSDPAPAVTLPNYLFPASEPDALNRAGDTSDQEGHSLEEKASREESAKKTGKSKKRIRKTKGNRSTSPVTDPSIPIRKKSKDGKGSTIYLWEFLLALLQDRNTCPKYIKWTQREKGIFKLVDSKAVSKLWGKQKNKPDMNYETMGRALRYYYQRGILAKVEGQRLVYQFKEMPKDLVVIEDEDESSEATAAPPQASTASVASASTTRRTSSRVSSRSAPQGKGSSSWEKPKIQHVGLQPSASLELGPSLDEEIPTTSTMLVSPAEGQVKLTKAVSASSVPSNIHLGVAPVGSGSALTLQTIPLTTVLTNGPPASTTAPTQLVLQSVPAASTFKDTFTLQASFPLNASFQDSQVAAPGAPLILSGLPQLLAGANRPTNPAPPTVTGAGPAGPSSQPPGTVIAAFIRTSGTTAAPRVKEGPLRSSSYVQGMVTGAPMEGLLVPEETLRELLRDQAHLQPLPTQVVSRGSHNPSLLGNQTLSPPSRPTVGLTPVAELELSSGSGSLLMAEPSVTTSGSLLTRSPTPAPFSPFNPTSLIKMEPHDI
Sequence of ETV6 (P41212 whole entry): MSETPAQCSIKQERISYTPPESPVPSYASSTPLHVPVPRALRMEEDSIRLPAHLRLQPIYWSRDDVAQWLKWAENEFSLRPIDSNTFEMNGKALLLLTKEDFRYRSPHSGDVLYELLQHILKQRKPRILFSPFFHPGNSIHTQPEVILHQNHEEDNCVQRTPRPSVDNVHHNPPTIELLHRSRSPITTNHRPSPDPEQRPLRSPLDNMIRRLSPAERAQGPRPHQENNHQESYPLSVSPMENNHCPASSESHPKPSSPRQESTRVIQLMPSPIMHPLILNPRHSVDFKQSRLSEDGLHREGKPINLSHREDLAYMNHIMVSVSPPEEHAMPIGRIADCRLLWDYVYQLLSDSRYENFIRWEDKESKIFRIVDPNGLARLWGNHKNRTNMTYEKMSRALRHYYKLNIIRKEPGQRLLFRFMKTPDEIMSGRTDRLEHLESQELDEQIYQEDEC
Sequence of ETV5 (P41161 whole entry): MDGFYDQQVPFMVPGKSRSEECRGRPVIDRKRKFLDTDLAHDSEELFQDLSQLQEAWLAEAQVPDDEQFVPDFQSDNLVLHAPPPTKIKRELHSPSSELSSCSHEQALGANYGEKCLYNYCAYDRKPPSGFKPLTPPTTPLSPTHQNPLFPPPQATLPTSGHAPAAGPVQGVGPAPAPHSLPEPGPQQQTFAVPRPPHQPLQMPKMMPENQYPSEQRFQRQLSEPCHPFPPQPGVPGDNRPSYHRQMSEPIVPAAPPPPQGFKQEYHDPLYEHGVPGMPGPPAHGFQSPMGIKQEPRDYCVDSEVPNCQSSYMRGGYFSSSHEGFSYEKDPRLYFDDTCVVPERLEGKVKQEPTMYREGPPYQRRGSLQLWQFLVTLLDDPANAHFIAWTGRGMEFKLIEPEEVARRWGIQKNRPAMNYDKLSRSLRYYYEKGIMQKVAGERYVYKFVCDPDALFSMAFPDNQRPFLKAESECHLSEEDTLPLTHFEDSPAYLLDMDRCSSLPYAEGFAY
Sequence of ETV1 (P50549 whole entry): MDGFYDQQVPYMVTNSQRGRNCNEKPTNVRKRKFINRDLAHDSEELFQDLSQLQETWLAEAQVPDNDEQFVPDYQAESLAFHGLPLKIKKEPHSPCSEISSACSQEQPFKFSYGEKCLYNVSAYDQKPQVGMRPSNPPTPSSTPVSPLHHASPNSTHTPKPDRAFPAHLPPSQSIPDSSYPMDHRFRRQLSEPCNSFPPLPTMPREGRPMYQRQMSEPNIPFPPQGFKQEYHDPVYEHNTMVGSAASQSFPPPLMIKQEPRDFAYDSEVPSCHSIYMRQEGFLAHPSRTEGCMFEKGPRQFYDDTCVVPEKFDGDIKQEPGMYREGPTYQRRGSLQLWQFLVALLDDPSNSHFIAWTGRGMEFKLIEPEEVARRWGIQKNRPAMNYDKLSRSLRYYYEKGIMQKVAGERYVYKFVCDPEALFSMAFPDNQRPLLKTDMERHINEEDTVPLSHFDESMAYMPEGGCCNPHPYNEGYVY

Sequence	binding signal (FEV)	binding signal (ETV5)	binding signal (SPIC)	binding signal (ELF4)	binding signal (ELK4)	binding signal (ETV2)	binding signal (ELF3)	binding signal (ETV1)	binding signal (ERF)	binding signal (ETV3L)	binding signal (ETS2)	binding signal (SPDEF)	binding signal (ETV7)	binding signal (ELF5)	binding signal (ETV3)	binding signal (ETV6)
TGCATG	1.04 fold enrichment (6-mer frequency, TF over GST control)	1.15 fold enrichment (6-mer frequency, TF over GST control)	1.27 fold enrichment (6-mer frequency, TF over GST control)	1.08 fold enrichment (6-mer frequency, TF over GST control)	1.05 fold enrichment (6-mer frequency, TF over GST control)	1.08 fold enrichment (6-mer frequency, TF over GST control)	1.02 fold enrichment (6-mer frequency, TF over GST control)	1.06 fold enrichment (6-mer frequency, TF over GST control)	1.06 fold enrichment (6-mer frequency, TF over GST control)	1.27 fold enrichment (6-mer frequency, TF over GST control)	1.06 fold enrichment (6-mer frequency, TF over GST control)	1.06 fold enrichment (6-mer frequency, TF over GST control)	1.06 fold enrichment (6-mer frequency, TF over GST control)	1.01 fold enrichment (6-mer frequency, TF over GST control)	1.1 fold enrichment (6-mer frequency, TF over GST control)	1.08 fold enrichment (6-mer frequency, TF over GST control)
CGGTTC	1.42 fold enrichment (6-mer frequency, TF over GST control)	1.31 fold enrichment (6-mer frequency, TF over GST control)	1.2 fold enrichment (6-mer frequency, TF over GST control)	1.19 fold enrichment (6-mer frequency, TF over GST control)	1.29 fold enrichment (6-mer frequency, TF over GST control)	1.39 fold enrichment (6-mer frequency, TF over GST control)	1.33 fold enrichment (6-mer frequency, TF over GST control)	1.39 fold enrichment (6-mer frequency, TF over GST control)	1.21 fold enrichment (6-mer frequency, TF over GST control)	1.17 fold enrichment (6-mer frequency, TF over GST control)	1.21 fold enrichment (6-mer frequency, TF over GST control)	1.63 fold enrichment (6-mer frequency, TF over GST control)	1.17 fold enrichment (6-mer frequency, TF over GST control)	1.33 fold enrichment (6-mer frequency, TF over GST control)	1.3 fold enrichment (6-mer frequency, TF over GST control)	1.4 fold enrichment (6-mer frequency, TF over GST control)
ATGCGG	1.13 fold enrichment (6-mer frequency, TF over GST control)	1.29 fold enrichment (6-mer frequency, TF over GST control)	1.49 fold enrichment (6-mer frequency, TF over GST control)	1.23 fold enrichment (6-mer frequency, TF over GST control)	1.15 fold enrichment (6-mer frequency, TF over GST control)	1.27 fold enrichment (6-mer frequency, TF over GST control)	1.63 fold enrichment (6-mer frequency, TF over GST control)	1.24 fold enrichment (6-mer frequency, TF over GST control)	1.12 fold enrichment (6-mer frequency, TF over GST control)	1.25 fold enrichment (6-mer frequency, TF over GST control)	1.32 fold enrichment (6-mer frequency, TF over GST control)	1.32 fold enrichment (6-mer frequency, TF over GST control)	1.25 fold enrichment (6-mer frequency, TF over GST control)	1.21 fold enrichment (6-mer frequency, TF over GST control)	1.45 fold enrichment (6-mer frequency, TF over GST control)	1.26 fold enrichment (6-mer frequency, TF over GST control)
